Compound activity: PubChem BioAssay, National Center for Advancing Translational Sciences (NCATS)
A selection: hits, their analogues and other compounds. The true share with any hit is near 21%.
Shiga inhibitor – inhibitors of Shiga toxin in Vero cells | 9.2% of 290,000 active | Vero cells, Shiga toxin protein synthesis inhibition reporter | inhibition, % at 38.7 µM; in the data active means inhibition mostly above about 28%, no sharp cut-off; inactive means mostly below about 43%; further: 0% is about no effect
NS1 inh – influenza NS1 inhibition. Potency, µM (highest dose often 46.1 µM), for the others: top-dose activity, positive = more growth. 0.4% of 270,000 active. AID 2326; calls by dose curve; further: potency means the concentration at half of the fitted maximal effect; actives are rising curves; nearly all actives have a fitted effect of over 50% in size
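S. cerevisiae expressing influenza A NS1, grown in glucose, washed, then diluted 1:100 into pH 6.0 -URA galactose medium with 23 nl compound. Growth recovery read as OD600; NS1-free strain serves as control.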
Sm TGR block – S. mansoni TGR enzyme inhibition | Q962Y6 | purified TGR, DTNB reduction, TNB absorbance 405 nm | Potency, µM (series often up to 114 µM), for the others: at the highest dose activity change, negative = inhibition, hits mostly inhibitors | 3% of 360,000 active; further: potency means the concentration at half of the fitted maximal effect; on the % scale 0 is the no-effect control and ±100 the full control effect; nearly all actives have a fitted effect of over 60% in size
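Kinetic colorimetric format: TGR-catalysed, NADPH-driven DTNB reduction monitored via TNB absorbance. Enzyme dispensed at 20 nM; compound exposure 15 min at room temperature before reaction start.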
Pf growth 48h – inhibits P. falciparum growth in the first generation, 48 h; 5.9% of 310,000 active; Potency, µM (highest dose often 28.7 µM), inactives show at the top dose activity change, negative = inhibition, actives largely listed as inhibitors; P. falciparum luciferase growth in erythrocytes, 48 h; further: potency means the concentration at half of the fitted maximal effect; on the % scale 0 is the no-effect control and ±100 the full control effect
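Cell-based growth assay: transgenic P. falciparum expressing firefly luciferase, cultured in red cells within RPMI 1640 containing 0.5% w/v Albumax, 24 mM bicarbonate and gentamycin. A drop in luciferase activity indicates inhibition.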
Pf growth 96h – P. falciparum growth inhibition at 96 hour, primary screen for plastid delayed-death inhibitors; 6.9% of 320,000 active; AID 504834; Potency, µM (highest dose often 28.7 µM), without a hit: at the highest dose activity change, negative = inhibition, hits mostly inhibitors; P. falciparum luciferase reporter growth, 96 h; further: potency means the concentration at half of the fitted maximal effect; on the % scale 0 is the no-effect control and ±100 the full control effect
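Compounds incubated with erythrocytes infected by luciferase-expressing P. falciparum (2% hematocrit, 0.05% parasitemia final) for 96 hours, 37 C in 5% CO2. Growth inhibition scored as decreased luciferase luminescence.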
CHX counter – affects cycloheximide protein synthesis inhibition readout, counter-screen; 12% of 300,000 active; cell reporter, cycloheximide protein synthesis inhibition counterscreen; max response, %; in the data active means max response mostly above about 13%, no sharp cut-off; inactive means mostly below about 14%; further: read at 38.3 µM for the half of the compounds with a filed dose; 0% is about no effect
The depositor's hits bear a star; i = inactive; ? = inconclusive; · = not tested or not shown; + = active, no number; [ ] = dose if it differs, or a comment. Unless noted, the call rests on the fitted dose curve; in most records, active means well fitted curve in the direction sought with a large enough effect; inconclusive means small, poorly fitted or top-dose-only effect, or another doubt; inactive means no such curve, though single readings can be large; an effect the other way counts as inactive or inconclusive.

SMILES | Shiga inhibitor | NS1 inh | Sm TGR block | Pf growth 48h | Pf growth 96h | CHX counter
Cc1nn(-c2ccccc2)c(NC(=O)NS(=O)(=O)c2ccc(Cl)cc2)c1C#N | -3.6 | · | · | · | · | -8.0
Cc1cc(C)n(-c2nnc(NCc3ccc(Cl)cc3)nn2)n1 | 15.7 | · | 0.1% | ? | 2.08µM* | 11.6
CC(C)n1c(NCc2ccccc2O)nc2ccccc21 | -8.9 | 13.6% | 11.4% | ? | 33.2% | 1.7
CCOC(=O)N1CCC(n2c(SCC(=O)NCCc3ccc(S(N)(=O)=O)cc3)nc3ccccc3c2=O)CC1 | -3.9 | · | -7.4% | ? | -26.3% | -2.0
O=C(Nc1ccccc1F)c1ccc(Cn2cc(Cl)cn2)cc1 | 49.7 | -5.8% | 9.8%[57.1 µM] | 44.1% | 18.7% | 27.8*
O=C(CCl)N(Cc1cc(=O)[nH]c2ccccc12)c1ccccc1 | -6.7 | 2.5% | 3.55µM* | 10.4µM* | 10.4µM* | -2.5
Fc1cccc(NC(=S)NCc2cccnc2)c1 | -4.9 | 9.8% | ? | -11.2% | 7.38µM* | 3.8
Cc1nc(-c2ccc(Cl)cc2)sc1CCNC(=O)C(=O)Nc1ccc2c(c1)OCCO2 | · | · | 5.9% | · | · | ·
CCOC(=O)N=Nc1c(O)n(Cc2ccccc2)c2ccccc12 | 46.1* | · | 7.7% | -8.1% | 19.9% | 28.9*
Cc1ccc(C)n1-c1cccc(NC(=O)c2ccccc2)c1 | 38.5* | 10.3% | ? | ? | 13.4% | 19.2*
O=S(=O)(c1ccc2ccccc2c1)N1CCC(c2nc(-c3ccncc3)no2)CC1 | -1.4 | 11.6% | 2.9% | 13.1µM* | ? | -2.1
Cc1ccccc1OCC(=O)NCCCNC(=O)c1ccncc1 | -6.8 | 0.6% | -0.4% | 12.8% | -26.8% | 0.9
Cc1c(NC(=O)c2nn(CC(C)C)c(=O)c3ccccc23)c(=O)n(-c2ccccc2)n1C | · | · | -1.3% | -12.0% | ? | ·
CC(C)CCNc1nc(Nc2ccccc2)c2cnn(C)c2n1 | · | · | -0.5% | · | · | ·
O=C(C[n+]1cccc2ccccc21)c1ccccc1 | 25.9 | 23.1% | -5.3% | ? | 13.1µM* | 6.0
Cc1cc(C)n2ncc(-c3cccc(Br)c3)c2n1 | 55.0* | -9.6% | 0.0% | 20.4% | ? | 64.6*
CN(CCC(=O)O)S(=O)(=O)c1ccccc1 | · | -1.7% | · | · | · | ·
Cc1nnc(SCCN2CCOCC2)c2nn(-c3ccccc3F)c(C)c12 | -8.0 | 4.1% | -7.2% | 13.7% | -6.1% | -4.4
COc1ccc(N(CC(=O)NC2CCCC2)C(=O)CCC(=O)Nc2cc(C)on2)cc1OC | -2.0 | 0.2% | 12.2% | -28.1% | -15.4% | -5.5
CN(C)CCCNC(=O)c1ccccn1 | -6.4 | -3.6% | 0.1% | · | 1.0% | -5.2
Cc1ccc(NC(=O)c2ccc3oc(=O)c(S(=O)(=O)c4ccccc4)cc3c2)cc1C | · | · | -0.6% | · | · | ·
O=C(Nc1ccccc1C(=O)N1CCCCC1)c1nsc2ccccc12 | · | · | 3.0% | · | · | ·
Cc1oc2ccc(O)c(CN3CCOCC3)c2c1C(C)O (configuration not stated) | -5.1 | 4.8% | -22.0% | 17.0% | -7.7% | -3.6
COc1cccc(CN(C(=O)c2cc3ccccc3oc2=O)C2CCS(=O)(=O)C2)c1 (configuration not stated) | 79.2* | ? | 3.9% | 1.3% | 6.57µM* | 42.4*
CCOc1ccccc1NC(=O)C1CCCN1C(=O)c1cccs1 (configuration not stated) | · | · | ? | 10.6% | -28.8% | ·
SMILES | Shiga inhibitor | NS1 inh | Sm TGR block | Pf growth 48h | Pf growth 96h | CHX counter
CCCCn1cnc2c(cnn2-c2ccc(Cl)cc2)c1=O | 18.3 | -1.4% | 2.1% | 96.3% | -5.5% | 10.8*
Oc1ccccc1CN1CCC(C(O)(c2ccccc2)c2ccccc2)CC1 | -16.6 | 2.5% | -0.3% | 7.38µM* | 0.0% | -5.5
Cc1ccccc1N(Cc1cc(=O)[nH]c2ccccc12)C(=O)C(C)C | 12.9 | -1.2% | 23.2% | 14.7µM* | ? | 0.6
CCOc1ccccc1NC(C)C(=O)Nc1cc(C(F)(F)F)ccc1N1CCOCC1 (configuration not stated) | -8.3 | 9.3% | 4.7% | 0.586µM* | 0.294µM* | -1.2
CC1(C)Cc2nc3sc4c(NCCO)ncnc4c3cc2CS1 | 26.1 | 3.0% | -16.8% | ? | ? | 20.4*
Cn1cnnc1SCC(=O)Nc1ccccc1 | 0.9 | -6.7% | -0.5% | -23.4% | 0.3% | 2.1
CC1CCCCC1NC(=O)c1ccc(S(=O)(=O)NNC(=O)c2ccncc2)cc1 (configuration not stated) | -11.0 | -3.0% | -21.3% | 2.08µM* | -11.4% | -1.3
C=C[C@]1(C)C[C@H](OC(=O)CO)[C@]2(C)C3C(=O)CC[C@]3(CC[C@H]2C)[C@H](C)[C@H]1O (some centres not stated) | · | -7.7% | · | · | · | ·
CN(C)/C=C/C(=O)c1ccc(Oc2ccccc2)cc1 | 82.9* | -47.9% | 6.1% | 31.1% | 40.9% | 34.2*
Cc1ccc(CCNC(=O)C2CCCN(S(=O)(=O)N3CC(C)CC(C)C3)C2)cc1 (configuration not stated) | -12.1 | 3.9% | -1.9% | -12.2% | 54.2% | -1.6
COc1ccc(NC(=O)COc2cccc3c2CCN(Cc2cccnc2)C3=O)cc1 | -35.9 | -0.3% | -13.5% | ? | ? | 0.7
O=C(Nc1ccc(-n2cccc2)cc1)C1CC1 | 16.8 | · | -1.6% | 11.7µM* | -23.0% | 22.7*
CCOC(=O)C1CCN(C(=O)c2ccc(CNS(=O)(=O)c3ccc(OC)cc3)cc2)CC1 | -11.9 | · | -0.2% | -7.2% | ? | -5.4
CCOC(=O)c1c(C)oc2ccc(O)c(CN3CCCCC3)c12 | -0.9 | -9.3% | -0.3% | 11.7µM* | 29.7% | -1.6
Cc1ccc2nc(-c3ccc(O)c(O)c3)cn2c1 | · | 13.4% | ? | -113.9% | -1.8% | -7.6
O=C(c1ccco1)N1CCN(c2ccc(Cl)cc2)CC1 | 78.5* | -17.8% | -25.6% | 34.2% | 1.2% | 36.7*
COCCN1C(=O)/C(=C2/C(=O)N(CC(=O)Nc3ccccc3Cl)c3ccccc32)SC1=S | -7.1 | 1.7% | -7.2% | ? | ? | -2.4
CC(=O)c1ccc(OCC(=O)Nc2ccccc2C(=O)NC2CC2)cc1 | -5.0 | 6.2% | 1.6% | -0.8% | 34.9% | 1.7
Cc1occc1C(=O)N1CCN(c2ccc(Cl)cc2)CC1 | -25.3 | -20.3% | ? | 14.6% | 4.65µM* | -1.1
CCCC(=O)n1nc(-c2ccco2)nc1SCc1ccccc1 | + | -28.9% | ? | 38.6% | 45.0% | 42.9*
COc1ccc2c(ccc[n+]2CC(=O)c2ccccc2)c1 | 7.4 | 18.1% | -1.8% | -22.0% | 0.0% | 0.3
COc1cccc(N2CCN(c3ncc4c(n3)CCN(Cc3ccc(Br)cc3)C4)CC2)c1 | · | · | 3.0% | · | · | ·
Cc1[nH]c(C(=O)N/N=C/c2ccc(N(C)C)cc2)c(C)c1C(=O)N/N=C/c1ccc(N(C)C)cc1 | 2.4 | · | 6.9% | 34.3% | -0.5% | 15.9
COc1ccc(NC(=O)CN2CCc3ccccc3C2)c(OC)c1 | -0.7 | -8.0% | -23.0% | 0.9% | ? | 12.8*
Cc1ccccc1NC(=O)Nc1ccccn1 | · | -8.3% | -0.1% | 31.9% | ? | 28.0*
O=C(Nc1ccncc1)Nc1cccc(F)c1 | 66.6 | -0.9% | -16.8% | ? | 5.2% | 29.3*
COc1cccc2c1c(NC(=O)c1cc(C)on1)nn2C | -10.6 | -4.5% | 0.7% | 59.5% | 31.2% | -2.5
